MBNL1 CUG block: inhibitors of human MBNL1 binding to CUG repeat RNA. Q9NR56. TR-FRET MBNL1-His/biotin-(CUG)12 binding, 665/545 ratio. Potency, µM (top dose mostly 57.5 µM), most hits filed as inhibitors. 0.036% of 280,000 active. AID 2675; active = well fitted inhibition curve with a large enough effect in the signal ratio, with a control signal flat, not every such curve was filed as active; inconclusive = small, poorly fitted or top-dose-only effect, or effect the other way, or a change in a side signal; inactive = no such curve, though single readings can be large or run the other way; the % refers to the signal ratio
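MBNL1-His + Biotin-(CUG)12, cpd titration 92 nM–58 uM; Tb anti-His Ab 0.055 ng/ul, SA-XL665 5 nM (final); 60 min RT; ratiometric 665/545 nm, Ex 340 nm; normalized to buffer and full-complex controls.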
CBFb-RUNX1 inh: blocks binding between human CBF-beta and RUNX1; AlphaScreen CBFb-His/RUNX1-biotin binding, biochemical; Q01196+Q13951; Potency, µM (titrated, usually from 59.8 µM), most hits filed as inhibitors; 230,000 tested, under 10 active; AID 1477
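CBFb-His/RUNX1-biotin, 30 nM each, preincubated 20 min RT; compound 15 min RT; Ni + streptavidin beads 50 ng each, 90 min RT; AlphaScreen read.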
TSHR antagonist: blocks TSH signaling through the human TSH receptor. AID 504810. P16473. 0.2% of 330,000 active. TSHR-expressing cells, TSH-stimulated cAMP HTRF, 2 h; stronger effect = lower value. activity change, negative = inhibition, % at 11.5 µM;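 active = activity change below a set negative limit, meaning inhibition stronger than a set level, cut at about -70% in these data; inconclusive = activity change between two set negative limits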
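Competitive HTRF cAMP read-out (cryptate anti-cAMP antibody, cAMP-d2; 30 min, room temperature) in freshly harvested TSHR cells. Compounds added before TSH at EC80 (4nM final), followed by 2 hours' incubation at 37 deg C.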
TSG101-PTAP inh: blocks PTAP/TSG101 interaction to inhibit HIV-1 budding. Q99816. Fluorescence polarization, FITC-PTAP peptide / Tsg101 binding. Potency, µM (titrated, usually from 115 µM), hits mostly inhibitors. 340,000 tested, under 10 active; active = well fitted inhibition curve with a large enough effect in the main read-out, with a control signal flat, not every such curve was filed as active; inconclusive = small, poorly fitted or top-dose-only effect, or effect the other way, or a change in a side signal; inactive = no such curve, though single readings can be large or run the other way
Target sequence (Q99816 whole entry, looked up): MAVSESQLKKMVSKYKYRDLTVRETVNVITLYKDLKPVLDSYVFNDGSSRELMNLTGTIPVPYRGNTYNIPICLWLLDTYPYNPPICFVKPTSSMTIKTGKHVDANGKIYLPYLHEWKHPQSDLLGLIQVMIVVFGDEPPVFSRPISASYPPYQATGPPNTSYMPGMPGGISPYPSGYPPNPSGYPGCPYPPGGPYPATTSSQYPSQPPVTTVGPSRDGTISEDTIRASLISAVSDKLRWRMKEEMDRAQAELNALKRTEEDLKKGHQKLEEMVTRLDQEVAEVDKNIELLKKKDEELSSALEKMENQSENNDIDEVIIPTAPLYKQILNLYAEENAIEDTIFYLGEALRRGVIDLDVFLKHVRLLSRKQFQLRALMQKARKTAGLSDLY
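Fluorescence anisotropy tracks displacement of a FITC-tagged PTAP peptide (50 nM) from the Tsg101 binding domain (10 uM), following a 20 min room-temperature incubation at pH 7.5.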
Integrin act MD: activators of alpha7 integrin expression for muscular dystrophy | Potency, µM (highest dose often 38.3 µM), usual class: activators | alpha7betagal myoblasts, beta-gal FDG fluorescence, 48 h | 0.064% of 350,000 active; also: nearly all actives have a fitted effect of over 60% in size
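Alpha7betagal+/- myoblasts (passage 13) were plated 16-24 hr, then exposed to compounds (1:260 dilution of DMSO stock) for 48 hours at 37C. After MPER lysis, β-galactosidase reporter activity was read as FDG fluorescence (ex 480/em 540) after 30 minutes.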
TCR act: activators of T cell receptors. 330,000 tested, under 10 active. primary human leukocytes, anti-CD3, IL-2 HTRF, 48 h. AID 504894. Potency, µM (top dose mostly 9.22 µM), most hits filed as activators
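48 hr co-incubation of compounds, a-CD3 beads and primary human leukocytes; IL-2 quantified homogeneously by HTRF with anti-IL-2 K and d2 conjugates.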
A number is an active result; 0 = inactive; ? = inconclusive; - = no result given; [ ] = another dose, or the depositor's remark. Compounds with a hit are over-represented: about 0.26% of the library has one in this group of screens. Unless noted, calls follow the shape of the dose curve; as a rule, active = well fitted curve in the direction sought with a large enough effect; inconclusive = small, poorly fitted or top-dose-only effect, or another doubt; inactive = no such curve, though single readings can be large; an effect the other way counts as inactive or inconclusive.

SMILES	MBNL1 CUG block	CBFb-RUNX1 inh	TSHR antagonist	TSG101-PTAP inh	Integrin act MD	TCR act
CCC1CCCCN1S(=O)(=O)c1ccc(NC(=O)c2ccncc2)cc1 (stereo unspecified)	0	-	0	-	0	0
CC[C@]1(O)C[C@@H]2CN(CCc3c([nH]c4ccccc34)[C@](C(=O)OC)(c3cc4c(cc3OC)N(C)[C@H]3[C@](O)(C(=O)OC)[C@@H](C(=O)OC)[C@@]5(CC)C=CCN6CC[C@@]43[C@@H]65)C2)C1	-	0	-	-	-	-
CC(C)C[C@@H](CC(=O)N[C@H](CC(=O)N[C@@H]1CCNC[C@H]1C(=O)N[C@H](CC(=O)N[C@@H](CCC(=O)O)CC(=O)O)CC(C)C)C(C)C)NC(=O)[C@@H]1CNCC[C@H]1N	-	0	-	-	-	-
Nc1nc2nc(-c3ccccc3)cc(C(F)(F)F)c2s1	0	-	-99	0	0	0
Cc1[nH]c(=O)[nH]c1C(=O)CCCCC(=O)O	0.089µM	-	0	0	0	0
COc1ccc(/C=C/C(=O)N2CCN(C)CC2)cc1OC	?	-	-122.0	0	0	-
O=C(COC(=O)c1cc2ccccc2oc1=O)Nc1ccc(F)cc1F	-	0	0	0	4.47µM	0
Cc1cc(Cl)ccc1Nc1ncccc1C(N)=O	0	0	0	0	0	0
O=C(Nc1ccc(Oc2cccnc2)cc1)c1ccccc1Cl	0	0	0	0	10µM	0
O=C(Cn1ncc2c([nH]c3ccccc32)c1=O)NCC1CCN(Cc2ccc(F)cc2)CC1	0	-	-138.4	0	0	0
COc1ccc(-c2nc3c(c(SCC(=O)N4CCOCC4)n2)Cc2c(CO)cnc(C)c2O3)cc1	0	-	-134.7	0	0	0
O=C(NNC(=S)Nc1ccccc1)c1cc(-c2cccnc2)nc2ccccc12	0	0	0	0	0	-
C/C(=N/NC(=O)c1nnn(-c2nonc2N)c1-c1ccccc1)c1ccncc1	0	-	0	0	0	0
CCCn1c(-c2ccc(F)cc2)nc2c(NCCN3CCCCC3)nc(C)nc21	-	0	-	-	-	-
COc1ccccc1-c1csc(N2CCC(C(N)=O)CC2)n1	-	-	0	-	-	-
O=C(CN1CCOCC1)NCc1cc([N+](=O)[O-])ccc1O	0	-	0	0	13µM	0
Oc1c(Br)cc(Br)cc1CNc1cccc2cccnc12	?	-	0	0	12.6µM	-
COc1cccc(NC(=O)Nc2nc(-c3ccc(OC)c(OC)c3)cs2)c1	0	-	-94	0	0	0
Fc1ccc(C2Nc3cccc4cccc(c34)N2)cc1	0	-	0	0	0	0
O=c1cc(-c2ccccc2F)[nH]c2cc3c(cc12)OCO3	-	-	0	-	-	-
CC(=O)NNC(=O)CC(=O)Nc1nc(C23CC4CC(CC(C4)C2)C3)cs1	0	0	0	0	0	0
CCCCOc1ccc(/C=N/Nc2cc(N3CCOCC3)nc(C)n2)cc1	0	-	-117.9	0	0	-
C[C@H](N)C(=O)N[C@@H](CO)C(=O)N[C@H](C(=O)N[C@H](C(=O)N[C@H](C(=O)N[C@@H](CC(N)=O)C(=O)N[C@@H](Cc1ccc(O)cc1)C(=O)N[C@H](C(=O)O)[C@@H](C)O)[C@@H](C)O)[C@@H](C)O)[C@@H](C)O	-	0	-	-	-	-
CCOc1ccccc1CNS(=O)(=O)c1cc(-c2cc(C)no2)ccc1OC	0	-	0	0	0	0
CCOC(=O)c1cccc(OCC(O)CNCCOc2ccccc2F)c1 (stereo unspecified)	0	-	-105.7	0	0	0
SMILES	MBNL1 CUG block	CBFb-RUNX1 inh	TSHR antagonist	TSG101-PTAP inh	Integrin act MD	TCR act
CCCC[C@]12Cc3cc(C#N)ccc3C(O1)c1c(cc(C)n(-c3ccccc3)c1=O)O2	0[11.5 µM]	-	-	-	-	-
CCn1nc(C)cc1-c1nnc(SCC(=O)Nc2ccccc2)n1CCCOC	0	0	0	0	0	0
CCCCC/C=C\C/C=C\C/C=C\CCCCCCC(=O)NCC(=O)O	-	0	-	-	-	-
CC(=O)c1c(C)[nH]c(C(=O)OCC(=O)Nc2cc(Cl)ccc2[N+](=O)[O-])c1C	?	0	-76.6	0	0	0
CCC1CN(C(=O)NCc2ccccc2)c2cc(Cl)ccc2O1 (stereo unspecified)	0	-	0	0	0	0
COc1ccccc1C(=O)NCCC(=O)Nc1ccc(OC(F)(F)F)cc1	0	-	-95.4	0	0	0
CCN(c1ccc(NC(=O)COC(=O)c2cc3ccccc3oc2=O)cc1)C(C)C	-	0	0	0	0	0
CCc1ccc(C(=O)c2cn(CC(=O)Nc3cccc(OC)c3)c3ccc(OC)cc3c2=O)cc1	-	-	0	-	-	-
CN1Cc2sccc2C(c2ccc(O)c(O)c2)C1 (stereo unspecified)	-	-	0	-	-	-
O=C(COC(=O)Cn1cnc2ccccc21)Nc1cccc([N+](=O)[O-])c1	?	0	0	0	11µM	0
CCCC(c1nnnn1Cc1ccc(OC)cc1)N1CCN(c2ccccc2)CC1 (stereo unspecified)	0	0	0	0	0	0
CC(=O)Nc1nonc1-c1nc2ccccc2n1CCC(C)C	0	0	0	0	11.2µM	0
Cc1ccc(C2Nc3cccc4cccc(c34)N2)s1	-	0	0	0	3.2µM	0
O=C(Nc1cccc2ccccc12)c1ccccc1	0	0	-82.0	0	0	0
COc1ccc(Cn2nnnc2C(CC(C)C)N2CCN(c3ccccc3)CC2)cc1 (stereo unspecified)	0	0	-72.0	0	0	0
O=C(Nc1cc(Cl)ccc1O)C1CC(c2c(F)cccc2Cl)=NO1 (stereo unspecified)	0	-	0	0	0	-
O=C1NC(=O)c2cc(Nc3ccccc3)c(Nc3ccccc3)cc21	-	0	0	-	-	-
O=C(O)/C=C/C(=O)Nc1ccc(C2(c3ccc(NC(=O)/C=C/C(=O)O)cc3)c3ccccc3-c3ccccc32)cc1	0	-	-86	0	0	0
Nc1ncnc2c1nc(Br)n2C1OC2COP(=O)(O)O[C@@H]2C1O (stereo partly specified)	-	-	0	-	-	-
C=C1CCC2C(C)(C)[C@@H](O)CC[C@@]2(C)[C@@H]1COc1ccc2ccc(=O)oc2c1 (stereo partly specified)	0	-	-75.7	0	0	0
CCC1CCCCN1S(=O)(=O)c1ccc(NC(=O)c2nc(S(C)(=O)=O)ncc2Cl)cc1 (stereo unspecified)	0	-	-84.4	0	0	0
Cc1ccsc1-c1nc(CSCC(=O)N2CCN(c3ccccc3)CC2)c(C)o1	0	0	-70.7	0	0	0
N#CC(C#N)=C1C=CC=CN1/C(=C\c1ccco1)C(=O)c1ccc(Cl)cc1	0	0	-84	0	0	0
COc1ccc(-c2nnc3n2N=C(c2cc(OC)ccc2OC)CS3)cc1	-	0	-	-	-	-
CCCC[C@H](NC(C)=O)C(=O)N[C@H]1CC(=O)NCCCC[C@@H](C(N)=O)NC(=O)[C@H](Cc2c[nH]c3ccccc23)NC(=O)[C@H](CCCN=C(N)N)NC(=O)[C@@H](Cc2ccccc2)NC(=O)[C@H](Cc2cnc[nH]2)NC1=O	-	0	-	-	-	-
COc1ccc(CCNc2ncnc3c2oc2ccccc23)cc1OC	0	0	-79.6	0	0	0
